Compound activity from PubChem BioAssay.
Rows were chosen to be rich in hits. Some 0.9% of all compounds tested hit in one or more screens of this group.
GCN5L2 inh: qHTS Assay for Inhibitors of GCN5L2; GCN5L2 HAT assay, ThioGlo1 CoA-SH fluorescence; Potency, µM (series often up to 58.9 µM), for inactives: at the top dose activity change, negative = inhibition, most hits filed as inhibitors; 0.21% of 390,000 active
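GCN5L2 (20 nM) in 50mM HEPES pH 7.5, 0.1mM EDTA, 0.01% Tween-20 preincubated 15 min with compounds at room temperature. Reaction started with H3(1-25) 75uM, acetyl-CoA 70uM, ThioGlo1 50uM; CoA-thiol fluorescence (Ex340/Em540) read at 0 and 20 min.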
APEX1 inh: qHTS Assay for Inhibitors of the Human Apurinic/apyrimidinic Endonuclease 1 (APE1). DNA repair nuclease/redox regulator APEX1 (Homo sapiens), P27695. 0.35% of 350,000 active. recombinant APE1, TAMRA/BHQ-2 abasic DNA cleavage fluorescence. Potency, µM (titrated, usually from 65.8 µM), without a hit: top-dose activity change, negative = inhibition, hits mostly inhibitors;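 note: plate controls were vehicle for no effect and reference inhibitor for full effect; nearly all actives have a fitted effect of over 55% in size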
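Activity was derived from the fluorescence gain between first and third kinetic reads (60 s intervals, ex 525/em 598 nm) after 50 nM THF-abasic TAMRA/BHQ-2 duplex was added to 0.75 nM APE1 preincubated 15 min with compound.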
RECQ1 inh: qHTS Assay for Inhibitors of RecQ-Like Dna Helicase 1 (RECQ1). RECQ1 DNA unwinding, red fluorescence kinetic read. Potency, µM (series often up to 57.3 µM), for inactives: top-dose activity, negative = inhibition, usual class: inhibitors. 0.54% of 240,000 active. AID 2549, 2010;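 note: plate controls were vehicle for no effect and no enzyme for full effect; nearly all actives have a fitted effect of over 30% in size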
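50 nM RECQ1T1 preincubated 15 min with compound in Tris pH 8.0 buffer with MgCl2, DTT, Tween-20 and 2.5 ug/ml poly(dI-dC); started with 200 nM TAMRA/BHQ-2 forked duplex and 2 mM ATP. Unwinding read as fluorescence (525/598 nm), two reads 2 h apart.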
BLM inh: qHTS Assay for Inhibitors of Bloom's syndrome helicase (BLM); 0.2% of 350,000 active; AID 2528, 2010; RecQ-like DNA helicase BLM (Homo sapiens), P54132; recombinant BLM DNA unwinding, fluorescence dequenching; Potency, µM (series often up to 56.1 µM), for the others: at the highest dose activity change, negative = inhibition, usual class: inhibitors;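 note: plate controls were vehicle for no effect and no enzyme for full effect; nearly all actives have a fitted effect of over 35% in size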
LMNA splice mod: qHTS Assay for Modulators of Lamin A Splicing; HeLa LMNA splicing GFP/RFP minigene ratio, 48 h; Potency, µM (doses to about 46.1 µM), inactives show at the highest dose ratio change, negative = inhibition, actives largely listed as inhibitors; 0.01% of 200,000 active; AID 1487, 2009; active = well fitted inhibition curve with a large enough effect in the signal ratio, with a control signal flat, not every such curve was filed as active; inconclusive = small, poorly fitted or top-dose-only effect, or effect the other way, or a change in a side signal; the % refers to the signal ratio
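S3 HeLa stable clones carrying a lamin A-EGFP splicing minigene plus DsRed2 were seeded at 600 cells/well in Opti-MEM with 2% FBS, pin-dosed and incubated 48 h at 37°C. Acumen cytometry (488 nm) gave the GFP/RFP total-intensity ratio.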
TDP1 inh: qHTS Assay for Inhibitors of Tyrosyl-DNA Phosphodiesterase (TDP1). recombinant TDP1, AlphaScreen DNA substrate cleavage. Potency, µM (highest dose often 130 µM), inactives show at the top dose activity change, negative = inhibition, most hits filed as inhibitors. 0.28% of 350,000 active. AID 485290, 2010; note: nearly all actives have a fitted effect of over 40% in size
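Recombinant human Tdp1 (E. coli-expressed, 1 nM final) preincubated with compounds 15 min at room temperature, then 5'-biotin/3'-phosphotyrosine-FITC DNA substrate (15 nM final) added for 5 min. AlphaScreen beads (10 ug/ml final) added 10 min; cleavage lowers signal.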
Starred values were filed as active, the others as inactive; [ ] = dose if it differs, or a comment. Unless noted, calls come from the whole dose curve; as a rule, active = well fitted curve in the direction sought with a large enough effect; inconclusive = small, poorly fitted or top-dose-only effect, or another doubt; inactive = no such curve, though single readings can be large; an effect the other way counts as inactive or inconclusive. Unless noted, % is set by controls: 0 for no effect and ±100 for the full control effect; potency is the fitted concentration of half-maximal effect.

OC[C@@H]1O[C@@H](Oc2ccc(O)cc2)[C@H](O)[C@@H](O)[C@@H]1O was read as GCN5L2 inh 8.6%, APEX1 inh -4.1%, RECQ1 inh 5.0%, BLM inh -1.5% and TDP1 inh 3.0%.
`N#CC1(C#N)C(c2ccccc2)OC23CCCCC2C1(C#N)C(=N)O3` (configuration not stated) gave GCN5L2 inh -3.5%, APEX1 inh -1.8%, RECQ1 inh 12.6µM*, BLM inh -5.3%, LMNA splice mod -6.6% and TDP1 inh -2.3%.
`CCOC(=O)C1CCCN(c2ccc(NC(=O)c3snc4c(=O)[nH]c(C)nc34)cc2)C1` (configuration not stated) gave GCN5L2 inh 2.51µM*, APEX1 inh 2.0%, RECQ1 inh -3.8%, BLM inh -7.5%, LMNA splice mod 2.9% and TDP1 inh -3.9%.
`Nc1ccc(O)c(C(=O)O)c1` gave GCN5L2 inh inconclusive, APEX1 inh 7.08µM*, RECQ1 inh 7.08µM*, BLM inh -12.9% and LMNA splice mod inconclusive.
Screening Cc1ccc(-n2c(-c3ccccc3)c[nH]c2=S)cc1 returned GCN5L2 inh -10.3%, APEX1 inh 14.1%, RECQ1 inh 0.1%, BLM inh 1.8% and TDP1 inh 5.4%.
CCc1ccc(NC(=O)CS(=O)CC(=O)Nc2ccc(-n3cnnn3)c(C)c2)cc1 (configuration not stated) was read as GCN5L2 inh -1.7%, APEX1 inh -27.7%, BLM inh -8.6% and TDP1 inh 56.2µM*.
`O=C(COC(=O)c1cccc(OC(F)F)c1)Nc1ncccn1` gave GCN5L2 inh -2.0%, APEX1 inh -29.9% and TDP1 inh 44.7µM*.
For Clc1ccc(N=c2ssnc2Cl)nc1 the results were GCN5L2 inh -1.0%, APEX1 inh 8.0%, RECQ1 inh -7.0%, BLM inh -5.4% and TDP1 inh 2.8%.
For O=C(O)C(S)[C@@H](S)C(=O)O (some centres not stated) the results were GCN5L2 inh 7.08µM*, APEX1 inh 14.1µM*, RECQ1 inh inactive and BLM inh 3.6%.
`CC[N+]1=C(C)C(C)(C)c2cc(C)ccc21` gave GCN5L2 inh 0.8%, APEX1 inh 10µM*, RECQ1 inh 25.1µM*, BLM inh -10.2%, LMNA splice mod inconclusive and TDP1 inh 8.0%.
`COc1ccc(-c2nc3ccccc3c(=O)n2Cc2ccc(CNC(=O)CO)cc2)cc1COc1ccc(NC(C)=O)cc1` gave TDP1 inh 79.4µM*.
CC(C)c1cccc2c([Si](C)(C)C)c3c(nc12)-c1cccc(=O)n1C3 was read as APEX1 inh 12.8%, RECQ1 inh inactive, BLM inh -15.7% and TDP1 inh -0.9%.
`Cc1cc(NC(=O)/C=C/c2ccco2)ccc1NC(=O)c1ccccc1` gave GCN5L2 inh 3.16µM*, APEX1 inh -2.0%, RECQ1 inh -7.0%, BLM inh -5.1% and TDP1 inh -7.7%.
Screening Cc1c(C(=O)O)sc2nc(/C=C/c3ccccc3OC(F)F)[nH]c(=O)c12 returned GCN5L2 inh -21.6%, APEX1 inh inconclusive, BLM inh -10.4% and TDP1 inh 70.8µM*.
`Cc1ccc(CNc2cccc(N3CCCCC3)c2)cc1` gave APEX1 inh 13.0%.
For Clc1ccc(-c2nc3ccccc3nc2-c2ccccc2)cc1 the results were GCN5L2 inh -5.8%, APEX1 inh 2.4%, RECQ1 inh -3.7%, BLM inh -7.0%, LMNA splice mod inconclusive and TDP1 inh -5.3%.
CCOc1ccccc1/C=N/NC(=O)c1c(C)nc2ccc(Br)cn12 was read as GCN5L2 inh -2.3%, APEX1 inh 27.7% and BLM inh -7.9%.
Screening COc1cc(NS(=O)(=O)c2ccc([N+](=O)[O-])cc2)c2ncccc2c1 returned APEX1 inh -4.8%, RECQ1 inh inactive, BLM inh -5.9% and TDP1 inh 23.8%.
`N=C1CCC(=N)c2c1c(O)c1ccccc1c2O` gave GCN5L2 inh inconclusive, APEX1 inh inconclusive, RECQ1 inh inconclusive, BLM inh 31.6µM* and TDP1 inh 5.5%.
For S=c1[nH]nc(COc2ccccc2)n1/N=C/C=C/c1ccccc1 the results were GCN5L2 inh -18.5%, APEX1 inh -6.7%, RECQ1 inh -3.1%, BLM inh -5.4%, LMNA splice mod -12.3% and TDP1 inh 5.7%.
S=c1[nH]cc(-c2ccccc2)n1-c1ccccc1 was read as GCN5L2 inh 3.55µM*, APEX1 inh 9.2%, RECQ1 inh inactive, BLM inh -9.2%, LMNA splice mod -4.1% and TDP1 inh 7.8%.
Screening CNc1c(NC(=O)C2CCC(C)CC2)c(=O)oc2ccccc12 (configuration not stated) returned GCN5L2 inh -18.0%, APEX1 inh -9.9%, BLM inh -5.5% and TDP1 inh 79.4µM*.
Screening COc1cc2ccc(=O)oc2c(O[C@@H]2O[C@H](CO)[C@@H](O)[C@H](O)[C@H]2O)c1O returned GCN5L2 inh 22.4µM*, APEX1 inh -2.7%, BLM inh 0.9% and TDP1 inh 2.2%.
Screening COc1ccc(CCn2nnnc2C2(c3ccc(C)cc3)CC2)cc1 returned GCN5L2 inh -18.0%.
